Results reported in PubChem BioAssay (NCI).
The panel holds about 83,000 compounds, 20% with a hit somewhere; the sample as a whole holds those more often.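 48-hour exposure, single concentration, 96-well plates; percent growth endpoint where 0 means no net growth. Active: below 10.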 Activity calls are given as the source filed them.

The molecules below were run on NCI-H23 lung (assay: NCI-60 one-dose screen, 48 h (100 = growth as untreated, 0 = no growth, -100 = all killed)). Details: 10 µM unless noted.

Row | Compound | growth
1 | O=c1c(/C=C/c2ccco2)nnc(SCCN2CCOCC2)n1/N=C/c1ccc([N+](=O)[O-])cc1 | 91% (inactive)
2 | COc1cc(C2CC(=O)Nc3c2c(C)nn3-c2nc3ccccc3[nH]2)cc(OC)c1OC (stereo not drawn) | 99.6% (inactive)
3 | CCCCN(CCCC)CCC(C)(O)c1cc2ccccc2c2ccccc12 (stereo not drawn) | 83.8% (inactive)
4 | OCCNCCNc1c2ccccc2nc2ccccc12 | 64.8% (inactive)
5 | C/C(=C(/c1ccc(O)cc1)c1ccc(OCCN(C)C)cc1)c1ccccc1 | 81.9% (inactive)
6 | CC#Cc1nc2ccccc2c(=O)[nH]1 | 80.6% (inactive)
7 | CNC(=O)c1cc(Oc2ccc3nc(NC(=O)Nc4ccc(N5CCC(N(C)C)CC5)cc4)sc3c2)ccn1 | 88.1% (inactive)
8 | CCN(CC)CCCNc1cc(OC)cc2nc3cc(Cl)ccc3nc12 | -46.7% (active)
9 | Cn1c2ccccc2c2c3c(c4c5ccccc5n(CCCCCC#N)c4c21)C(=O)N(O)C3=O | 4.85% (active)
10 | CN1CCN(Cc2ccc(NC(=O)c3[nH]ncc3Nc3ccnc4ccsc34)cc2)CC1 | 15.4% (inactive)
11 | O=C(NCc1cccc(C(F)(F)F)c1)[C@H](CCC(=O)N1CCN(C2CCCCC2)CC1)N1C(=O)[C@@H](N2C(=O)OC[C@@H]2c2ccccc2)[C@H]1/C(Cl)=C/c1ccccc1 | 68.4% (inactive)
12 | CC/C(=C(\c1ccccc1)c1ccc(OCCNC)cc1)c1ccccc1 | -90.5% (active)
13 | O=C(COCc1c(-c2ccccc2)no[n+]1[O-])Nc1ccc(C(=O)/C=C/c2ccc3c(c2)OCO3)cc1 | 101% (inactive)
